In paper PMC4336329 (PLoS ONE, 2015):
In all, about 310,000 compounds went through this assay and about 14,000 (4.5%) showed an effect of 50% or more. Effects have a minus sign here. This is one part of a sample in which strong results are shown more often than they occur.

The compounds below were run against human ether-à-go-go-related gene (hERG) potassium channel (human, UniProt Q12809) (assay: primary screen, population patch clamp on CHO cells stably expressing hERG; higher = less effect of the substance).
Chain of human ether-à-go-go-related gene (hERG) potassium channel (Q12809 whole entry, looked up): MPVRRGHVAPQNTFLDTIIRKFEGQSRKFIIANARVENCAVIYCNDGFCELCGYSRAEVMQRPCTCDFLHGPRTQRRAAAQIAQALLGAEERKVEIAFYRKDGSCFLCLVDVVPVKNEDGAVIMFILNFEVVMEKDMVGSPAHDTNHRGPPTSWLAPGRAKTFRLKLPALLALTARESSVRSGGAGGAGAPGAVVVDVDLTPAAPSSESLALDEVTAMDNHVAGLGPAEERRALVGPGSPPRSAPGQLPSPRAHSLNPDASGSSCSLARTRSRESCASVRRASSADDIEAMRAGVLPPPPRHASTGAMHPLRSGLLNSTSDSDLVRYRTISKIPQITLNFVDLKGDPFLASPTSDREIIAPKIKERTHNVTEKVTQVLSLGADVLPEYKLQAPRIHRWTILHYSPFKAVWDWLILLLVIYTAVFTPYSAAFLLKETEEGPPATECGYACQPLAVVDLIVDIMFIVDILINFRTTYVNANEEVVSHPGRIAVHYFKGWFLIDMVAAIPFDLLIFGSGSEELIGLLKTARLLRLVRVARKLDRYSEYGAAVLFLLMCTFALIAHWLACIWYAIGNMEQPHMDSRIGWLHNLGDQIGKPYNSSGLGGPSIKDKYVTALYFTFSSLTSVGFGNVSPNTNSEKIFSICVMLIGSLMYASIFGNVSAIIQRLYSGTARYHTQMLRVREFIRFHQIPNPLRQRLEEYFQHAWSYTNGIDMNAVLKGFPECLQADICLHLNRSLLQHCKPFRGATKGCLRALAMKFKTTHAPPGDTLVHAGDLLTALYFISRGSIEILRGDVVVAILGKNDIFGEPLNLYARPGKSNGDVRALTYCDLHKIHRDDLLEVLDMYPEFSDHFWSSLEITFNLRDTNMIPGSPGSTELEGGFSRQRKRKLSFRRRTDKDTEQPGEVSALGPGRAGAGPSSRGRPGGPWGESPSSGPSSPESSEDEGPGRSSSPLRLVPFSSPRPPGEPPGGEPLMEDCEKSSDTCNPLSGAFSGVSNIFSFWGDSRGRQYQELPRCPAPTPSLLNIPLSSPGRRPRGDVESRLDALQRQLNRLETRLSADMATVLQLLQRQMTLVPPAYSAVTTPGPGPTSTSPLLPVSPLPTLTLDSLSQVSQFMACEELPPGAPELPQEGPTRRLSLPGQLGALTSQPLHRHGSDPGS
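Also: peak tail current of the secondary pulse compared with the same well before compound.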

| SMILES | hERG current change (%, negative = inhibition) at 10uM |
| --- | --- |
| Cc1ccc(CN2C(=O)CCC2C(=O)NCc2ccc3c(c2)OCO3)cc1 (centres unmarked) | -17.4% |
| Cc1cc(C)nc(/N=C(\N)Nc2ccc(S(=O)(=O)Nc3nccc(C)n3)cc2)n1 | 19.8% |
| O=C(Cc1coc2cc3c(cc12)CCC3)NC1CCCCCCC1 | 0.532% |
| Cc1ncc(CN2CCN(C3CCCC3)C(CCO)C2)s1 (centres unmarked) | 27.6% |
| Cc1c(NC(=O)c2ccccc2)c(=O)n(-c2ccccc2)n1C | -3.48% |
| O=C(NC1CCCN(Cc2ccc(Cl)cc2)C1)c1c(F)ccc(F)c1F (centres unmarked) | -75.3% |
| COc1c(C)cc(C(=O)C2CCCN(Cc3ccc(Oc4ncccn4)cc3)C2)cc1C (centres unmarked) | -68.9% |
| CCOc1cc(CNCCN2CCOCC2)ccc1OCc1ccccc1Cl.Cl | -41.8% |
| O=C(C[n+]1ccccc1)N1CCCc2ccccc21.[Cl-] | 18.3% |
| Cc1ccc(C)c(NC(=S)N2CCC(NC(=O)C3CCCCC3)CC2)c1 | 4.41% |
| c1ccc(OCc2noc(CN3CC[C@@H]4CCCC[C@H]4C3)n2)cc1 | 0.704% |
| CCOc1ccccc1NC(=O)c1cccc(NC(=O)CC(c2ccccc2)c2ccccc2)c1 | -67.1% |
| Cc1ccc(C(c2cc(Cl)c3cccnc3c2O)N2CCN(C)CC2)cc1 (centres unmarked) | -9.97% |
| CCCOc1ccc2oc(=O)c3c(c2c1)CCCN3C(=O)CN1CCN(C(=O)c2ccco2)CC1 | -65.3% |
| Cc1ccc2c(c1)N(C(=O)CCC(=O)NCCCN1CCN(C)CC1)CCO2 | -5.06% |
| CN(Cc1ccccc1)CC(O)COc1ccc(CNCCc2cccnc2)cc1 (centres unmarked) | -11.5% |
| O=C(c1cccc(Br)c1)N1CCN(C2=NS(=O)(=O)c3ccccc32)CC1 | -65.8% |
| CN(CCOc1ccc(Cl)cc1)CC(=O)Nc1ccc(OC(F)(F)F)cc1 | 8.27% |
| CCN1CCN(c2nc(-c3ccccc3)nc3ccccc23)CC1 | -63% |
| Cc1cc(OC(C)C(=O)NCC2CCC(C(=O)O)CC2)c2c(C)cc(=O)oc2c1 (centres unmarked) | 24.5% |
| Cc1cccc(C)c1NC(=O)CN1CCc2ccccc2C1 | 8.31% |
| CCOC(=O)C1(CCCc2ccccc2)CCN(C(=O)[C@@H]2C[C@@H](C)NC(=S)N2)CC1 | -25.1% |

| SMILES | hERG current change (%, negative = inhibition) at 10uM |
| --- | --- |
| CC(C)NC(=S)N1CCN(C(c2ccccc2)c2ccccc2)CC1 | -34.7% |
| O=C(NCCN1CCOCC1)c1cccc(S(=O)(=O)Nc2ccc(F)cc2)c1 | -5.27% |
| Cc1ccc(-c2nnc(Nc3ccccc3)c3ccccc23)cc1S(=O)(=O)NCC1CCCO1 (centres unmarked) | -40.5% |
| C=CCn1c(COc2ccccc2)nnc1SCc1ccc(C#N)cc1 | -68.2% |
| CCOP(=O)(c1ccccc1)C1(O)CCCCC1 (centres unmarked) | -1.86% |
| Cc1cc(C)nc(SCc2cc(=O)c(OC(=O)c3cccc([N+](=O)[O-])c3)co2)n1 | -32.5% |
| CCOc1ccccc1NC(=O)CSc1nnc(Cn2c(=O)sc3ccccc32)n1C | -61.9% |
| COc1ccc2[nH]cc(CCNC(=O)Cc3ccc(Cl)cc3)c2c1 | 2.05% |
| CS(=O)(=O)c1ccc(C(=O)NCCN2C(=O)S/C(=C\c3cccnc3)C2=O)cc1[N+](=O)[O-] | 1.32% |
| CNCc1ccccc1Sc1ccc(OC)cc1.Cl | -30.4% |
| Cc1ccc(C)c(C(=O)Nc2cc(C)nn2-c2nc(C)cc(C)n2)c1 | 3.98% |
| CCC(=O)OC1(C)C(=O)C2=COC(c3ccc(OC)cc3)=CC2=C(Br)C1=O (centres unmarked) | 1.2% |
| Cc1cc(C)c(NS(=O)(=O)c2ccc3c(c2)NC(=O)C(C)C(=O)N3)c(C)c1 (centres unmarked) | 2.12% |
| C=CCNc1oc(Cc2cccc3ccccc23)nc1C#N | -14.7% |
| O=C(Nn1cnnc1)c1ccc(Cl)cc1 | 17.7% |
| COc1ccc(-c2cc(C(=O)NCc3cn(C)nc3C)c3ccccc3n2)cc1OC | 2.61% |
| C/C(=N/NC(=O)CNC(=O)Cc1ccccc1)c1ccc(Cl)cc1 | 5.97% |
| CCn1ncc(Br)c1C(=O)Nc1sc2c(c1C(=O)OC)CCC2 | -40.8% |
| O=C(/C=C\Nc1ccc2c(c1)OCO2)c1cccs1 | 17.6% |
| Cc1cc(C)nc(N(C#N)CN2C(=O)c3ccccc3S2(=O)=O)n1 | 0.542% |
| C=C(C)CN(CC)Cc1c(C(=O)N(C)CCCC)nc2ccccn12 | -20.7% |
| O=C(NC1CC2CCC1C2)C1CCN(S(=O)(=O)c2ccc(-c3nn[nH]n3)cc2)CC1 (centres unmarked) | 14.4% |
